Results on 27 compounds are retold here after PubChem BioAssay (NCATS).

Assay [1] deals with Rap guanine nucleotide exchange factor 3 (Homo sapiens) (UniProt O95398). The experiment in a line: Confirmatory qHTS for agonist of cAMP-regulated guanine nucleotide exchange factor 3 (EPAC1) (AID 1645881).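 Note: EPAC1 catalysed release of BODIPY-GDP from Rap1B seen as fluorescence loss; 100% = effect of cAMP agonist control; nearly all actives have a fitted effect of over 75% in size.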 For orientation: Quantitative high-throughput screening tests each substance at several concentrations.
The target of assay [2] is Rap guanine nucleotide exchange factor 4 (Homo sapiens) (UniProt Q8WZA2). The assay is described as follows: Confirmatory qHTS for agonist of cAMP-regulated guanine nucleotide exchange factor 4 (EPAC2) (AID 1645884).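 Note: nucleotide exchange releases bodipy-GDP from Rap1 and this lowers its fluorescence; % is set by controls: 0 for no effect and ±100 for the full control effect; nearly all actives have a fitted effect of over 65% in size.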
Assay [3] shares this target. The experiment in a line: Confirmatory qHTS for antagonist of cAMP-regulated guanine nucleotide exchange factor 4 (EPAC2) (AID 1645885). For activity change, negative = inhibition: % is set by controls: 0 for no effect and ±100 for the full control effect. Note: nearly all actives have a fitted effect of over 25% in size. Note: potency is the fitted concentration of half-maximal effect.
Assay [4] concerns the target Rap guanine nucleotide exchange factor 3 (Homo sapiens) (UniProt O95398). The experiment in a line: Counterscreen qHTS for antagonist of cAMP-regulated guanine nucleotide exchange factor 3 (EPAC1) (AID 1645888).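 Note: fluorescence loss as bound BODIPY-GDP is released from Rap1B; % of control where 0% means no effect.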 The essentials:
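Measured: fluorescence of BODIPY-GDP bound to Rap1B, which falls as exchange proceeds. Conditions include 50 uM competing GDP, 5 and 30 min reads, and a later cAMP challenge for antagonist detection.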
In general terms: Counterscreens check selectivity or assay interference.

The structures appear in SMILES notation. Inconclusive results are not listed. Values without a mark were called inactive. The source made the active and inactive calls. Calls come from the whole dose curve; as a rule, active = well fitted curve in the direction sought with a large enough effect; inconclusive = small, poorly fitted or top-dose-only effect, or another doubt; inactive = no such curve, though single readings can be large; an effect the other way counts as inactive or inconclusive.

Chain of Rap guanine nucleotide exchange factor 4 (Homo sapiens) (Q8WZA2 whole entry, looked up): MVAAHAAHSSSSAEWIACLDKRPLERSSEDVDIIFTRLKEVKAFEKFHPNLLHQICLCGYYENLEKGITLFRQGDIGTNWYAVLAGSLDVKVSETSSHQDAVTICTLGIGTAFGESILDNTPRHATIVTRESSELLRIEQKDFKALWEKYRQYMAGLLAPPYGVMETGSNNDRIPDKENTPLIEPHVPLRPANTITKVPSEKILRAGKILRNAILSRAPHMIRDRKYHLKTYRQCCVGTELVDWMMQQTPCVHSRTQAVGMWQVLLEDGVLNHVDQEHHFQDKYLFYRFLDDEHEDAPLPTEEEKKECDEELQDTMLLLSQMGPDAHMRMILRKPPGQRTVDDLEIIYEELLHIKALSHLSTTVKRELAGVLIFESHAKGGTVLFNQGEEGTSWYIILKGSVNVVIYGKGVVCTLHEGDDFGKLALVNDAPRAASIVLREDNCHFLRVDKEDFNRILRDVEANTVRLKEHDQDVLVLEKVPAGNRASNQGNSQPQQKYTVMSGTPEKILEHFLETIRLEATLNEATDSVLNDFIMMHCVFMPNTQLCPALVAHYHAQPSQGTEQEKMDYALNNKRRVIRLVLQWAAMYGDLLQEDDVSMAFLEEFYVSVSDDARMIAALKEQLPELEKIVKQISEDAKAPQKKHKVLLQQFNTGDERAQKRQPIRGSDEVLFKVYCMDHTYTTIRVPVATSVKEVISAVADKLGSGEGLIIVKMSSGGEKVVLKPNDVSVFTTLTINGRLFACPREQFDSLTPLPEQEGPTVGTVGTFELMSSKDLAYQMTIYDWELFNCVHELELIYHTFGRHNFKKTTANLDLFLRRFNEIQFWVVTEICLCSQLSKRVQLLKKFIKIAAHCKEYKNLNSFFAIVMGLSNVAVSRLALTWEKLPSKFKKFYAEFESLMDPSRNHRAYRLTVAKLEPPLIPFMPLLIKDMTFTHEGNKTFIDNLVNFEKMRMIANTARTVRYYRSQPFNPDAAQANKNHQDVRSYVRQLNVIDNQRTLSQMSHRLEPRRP
Chain of Rap guanine nucleotide exchange factor 3 (Homo sapiens) (O95398 whole entry, looked up): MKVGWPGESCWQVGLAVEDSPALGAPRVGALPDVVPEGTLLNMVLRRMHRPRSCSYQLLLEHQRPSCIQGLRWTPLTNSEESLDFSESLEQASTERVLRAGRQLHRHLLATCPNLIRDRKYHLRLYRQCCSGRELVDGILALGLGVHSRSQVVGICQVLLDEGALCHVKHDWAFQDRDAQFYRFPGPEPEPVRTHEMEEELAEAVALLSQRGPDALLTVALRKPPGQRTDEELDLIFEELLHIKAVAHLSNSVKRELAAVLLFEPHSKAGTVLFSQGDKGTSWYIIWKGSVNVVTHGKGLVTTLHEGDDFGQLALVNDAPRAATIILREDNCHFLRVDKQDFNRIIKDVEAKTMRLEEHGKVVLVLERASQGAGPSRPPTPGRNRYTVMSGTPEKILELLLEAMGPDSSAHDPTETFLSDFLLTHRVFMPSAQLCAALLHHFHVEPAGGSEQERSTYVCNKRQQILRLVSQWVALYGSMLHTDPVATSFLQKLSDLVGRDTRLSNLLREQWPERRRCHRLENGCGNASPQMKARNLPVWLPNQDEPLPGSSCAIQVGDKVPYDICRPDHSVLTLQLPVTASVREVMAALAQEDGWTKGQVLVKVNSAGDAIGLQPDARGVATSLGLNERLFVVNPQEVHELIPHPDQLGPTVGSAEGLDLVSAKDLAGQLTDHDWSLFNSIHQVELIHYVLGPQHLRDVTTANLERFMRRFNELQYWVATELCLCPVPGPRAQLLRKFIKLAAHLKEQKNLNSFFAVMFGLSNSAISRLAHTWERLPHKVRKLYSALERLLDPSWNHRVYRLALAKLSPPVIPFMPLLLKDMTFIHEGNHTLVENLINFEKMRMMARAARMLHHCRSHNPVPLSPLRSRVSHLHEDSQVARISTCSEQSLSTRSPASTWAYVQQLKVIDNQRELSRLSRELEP

For `COC(=O)CC1(C(=O)OC)Oc2ccc(Br)cc2C(=O)N1c1cccc(Cl)c1Cl` (stereo not drawn), the Potency entry in assay [1], in assay [2] and in assay [4] was “inactive” throughout. For the same compound, in assay [3], the Potency was 1.69 µM (active).
With `COc1ccc(OCc2nc3ccccc3n2C(C)c2ccccc2)cc1` (stereo not drawn), the Potency result in assay [1], in assay [2], in assay [3] and in assay [4] was “inactive” throughout.
With `O=c1nc(/C=C/c2cccn2-c2ccc([N+](=O)[O-])cc2)cc(C(F)(F)F)[nH]1`, the Potency result in assay [1], in assay [2], in assay [3] and in assay [4] was “inactive” in each case.
For `CCOc1cc(-c2ccc(OC(=O)c3ccccc3)c(OC)c2)cc(=O)c2c(C)oc(C)c12`, the Potency result in assay [1], in assay [2] and in assay [4] was “inactive” each time. Besides, in assay [3], the outcome is “inactive [at 12.7 µM]”.
`CC(C)CNc1ncnc2onc(-c3ccc(Cl)cc3)c12`: the Potency result in assay [1], in assay [2], in assay [3] and in assay [4] was “inactive” in each case.
Regarding `COC(=O)c1ccc2nc(-c3ccc(F)cc3)c(Cc3ccc(C)cc3)n2c1`, the Potency entry in assay [1] and in assay [3] was “inactive” throughout. For the same compound, the activation in assay [2] was 1.87% [at 17.1 µM, percent relative to cAMP agonist control]. Moreover, the activity change, negative = inhibition in assay [4] was -2.87% [at 30.8 µM].
In the case of `CCc1nc2c(OCc3ccc(C(F)(F)F)cc3)cccn2c1N(C)C(=O)c1ccc(C)cc1`, the Potency entry in assay [1], in assay [2], in assay [3] and in assay [4] was “inactive” each time.
In the case of `Cc1ccc(N(Cc2ccc([N+](=O)[O-])cc2)C(=O)c2ccco2)cc1`, the Potency entry in assay [1], in assay [2] and in assay [4] was “inactive” in each case. For the same compound, the Potency in assay [3] was 15.1 µM (active).
In the case of `Cc1ccccc1C(=O)Nc1cccc(C(=O)N/N=C/c2cc(Cl)cc([N+](=O)[O-])c2O)c1`, the Potency result in assay [1], in assay [2], in assay [3] and in assay [4] was “inactive” throughout.
Turning to `N#CCC(=O)N/N=C/c1coc2ccccc2c1=O`, the Potency entry in assay [1], in assay [2], in assay [3] and in assay [4] was “inactive” each time.
`COc1ccc(OCc2nc3ccccc3n2Cc2ccc(C(C)(C)C)cc2)cc1`: the Potency entry in assay [1], in assay [2], in assay [3] and in assay [4] was “inactive” in each case.
For the compound `CC[C@@H]1CC=C[C@H]2[C@H]1C(=O)N(Cc1ccccc1)[C@H]2c1ccc(OC)c(Cl)c1`, the Potency entry in assay [1], in assay [2], in assay [3] and in assay [4] was “inactive” each time.
For the compound `Cc1cccn2c(=O)c3cc(C#N)c(=NC(=O)c4ccccc4)n(Cc4ccco4)c3nc12`, the Potency result in assay [1] and in assay [3] was “inactive” each time. Also, in assay [2], the activation is 11% [at 17.1 µM, percent relative to cAMP agonist control]. Also, the activity change, negative = inhibition in assay [4] was 15.9% [at 30.8 µM].
Regarding `COc1ccc(OC)c(CNC(=O)CCCc2cn(C)c3ccccc23)c1`, the Potency entry in assay [1], in assay [2], in assay [3] and in assay [4] was “inactive” throughout.
`CCOC(=O)c1ccc(-n2c(N)c(C(=O)OC)c3nc4ccccc4nc32)cc1`: the Potency entry in assay [1], in assay [2] and in assay [4] was “inactive” throughout. The outcome in assay [3] was “inactive [at 12.7 µM]”.
On to `CC(C)c1ccc(/C=C/C(=O)Nc2ccc(CN3CCOCC3)cc2)cc1`, for which the Potency result in assay [1], in assay [2] and in assay [4] was “inactive” each time. Besides, the Potency in assay [3] was 95.3 µM (active).
`COc1cc2c(cc1OC)C(c1cccs1)N(C(=O)C(C)C)CC2` (stereo not drawn): the Potency entry in assay [1], in assay [2], in assay [3] and in assay [4] was “inactive” throughout.
Regarding `CCCS(=O)(=O)c1c(S(=O)(=O)CCC)c2cnccn2c1C(=O)c1ccc(CC)cc1`, the Potency entry in assay [1] and in assay [3] was “inactive” in each case. In addition, in assay [2], the activation is 12.5% [at 17.1 µM, percent relative to cAMP agonist control]. The activity change, negative = inhibition in assay [4] is -2.89% [at 30.8 µM].
Turning to `Cc1ccc(-c2cc(C(=O)Nc3ccc(S(=O)(=O)Nc4onc(C)c4C)cc3)c3ccccc3n2)cc1`, the Potency result in assay [1] and in assay [3] was “inactive” each time. Also, the activation in assay [2] is 6.25% [at 17.1 µM, percent relative to cAMP agonist control]. In assay [4], the activity change, negative = inhibition was 1.26% [at 30.8 µM].
For `CCCc1nc2ccc(C(=O)OC)cn2c1Cc1ccc(C)cc1`, the Potency result in assay [1], in assay [2], in assay [3] and in assay [4] was “inactive” in each case.
`CCN(CC)CC#CC(OC)(c1ccccc1)c1ccccc1`: the Potency result in assay [1], in assay [2], in assay [3] and in assay [4] was “inactive” throughout.
Turning to `O=C(COc1ccccc1-c1ccccc1)NCc1ccco1`, the Potency entry in assay [1], in assay [2] and in assay [4] was “inactive” each time. The outcome in assay [3] was “inactive [at 12.7 µM]”.
As to `Nc1c2c(=O)[nH]c(O)cc2nn1-c1ccccc1`, the Potency result in assay [1], in assay [2], in assay [3] and in assay [4] was “inactive” in each case.
On to `CCOC(=O)Cc1cc(=O)n2[nH]c(-c3ccccc3)c(-c3ccccc3)c2n1`, for which the Potency result in assay [1], in assay [2], in assay [3] and in assay [4] was “inactive” throughout.
In the case of `Nc1ccc2ccc(O)cc2c1`, the Potency result in assay [1] and in assay [3] was “inactive” in each case. In assay [2], the activation is 14.1% [at 17.1 µM, percent relative to cAMP agonist control]. Also, the activity change, negative = inhibition in assay [4] is -3.65% [at 30.8 µM].
Take `COC(=O)Cn1c(CN2CCc3ccccc3C2)nc2c1c(=O)n(C)c(=O)n2C`: the Potency entry in assay [1], in assay [2], in assay [3] and in assay [4] was “inactive” each time.
Turning to `C=CCOC(=O)C1=C(C)NC(C)=C(C(=O)OCC=C)C1c1ccco1`, the Potency entry in assay [1] and in assay [3] was “inactive” in each case. The activation in assay [2] is 7.19% [at 17.1 µM, percent relative to cAMP agonist control]. For the same compound, the activity change, negative = inhibition in assay [4] is -5.56% [at 30.8 µM].
